An excerpt weighted towards active compounds, which were near 21% of everything screened.
ClpP mod: qHTS Assay for Activators of ClpP; purified B. subtilis ClpP, FRET peptide cleavage, 20 min; Potency, µM (doses to about 57.5 µM), for the others: top-dose activity change, negative = active; 340,000 tested, 1.9% active; active means well fitted falling curve with a large enough effect; inconclusive means small, poorly fitted or top-dose-only effect; inactive means no such curve, though single readings can be large or run the other way; further: potency means the concentration at half of the fitted maximal effect; the source files actives as falling curves though it sought activators and does not explain the sign; nearly all actives have a fitted effect of over 65% in size
Target sequence (P80244 whole entry, looked up): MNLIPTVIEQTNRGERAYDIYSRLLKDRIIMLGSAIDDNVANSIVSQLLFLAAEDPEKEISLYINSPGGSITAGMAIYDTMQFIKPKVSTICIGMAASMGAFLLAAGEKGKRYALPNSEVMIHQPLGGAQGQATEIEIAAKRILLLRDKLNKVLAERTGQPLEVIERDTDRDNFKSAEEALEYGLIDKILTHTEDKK
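Buffer: 100 mM Tris/HCl pH8, 100 mM KCl, 0.05% low protease BSA, 2.5% glycerol, 0.01% Tween-20. ClpP 10 microg/mL final; 20 min RT; delta FRET normalized to ADEP and DMSO controls.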
TDP1 cell CPT: DT40-hTDP1 cell growth loss with CPT | chicken DT40 Tdp1-/-;hTDP1 cells + 20 nM CPT, ATP luminescence, 48 h | Potency, µM (highest dose often 46.2 µM), for the others: at the highest dose activity change, negative = growth inhibition, usual class: inhibitors | 420,000 tested, 12% active; further: potency means the concentration at half of the fitted maximal effect; on the % scale 0 is the no-effect control and ±100 the full control effect; nearly all actives have a fitted effect of over 55% in size
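Cell growth measured by CellTiter-Glo luminescence after a minimum 48 h, 37 C compound exposure with 20 nM CPT in Tdp1-knockout DT40 cells stably expressing hTDP1, seeded 400/well; qHTS titration format.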
IL1B secr inh: inflammasome signaling inhibition, IL-1 beta readout; THP-1 LPS/ATP IL-1B secretion, AlphaLISA, 16 h; hits give low values; activity change, % at 57.5 µM; 360,000 tested, 4.7% active; in the data active means activity change below about -50%; inconclusive means mostly about -30% to -49%; further: on the % scale 0 is the no-effect control and ±100 the full control effect
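Secreted IL-1B measured by AlphaLISA bead assay after 16 h compound exposure of THP-1 cells; compounds (final up to 57.5 uM) added 1 h before LPS (250 ng/mL) and ATP (1.25 mM) stimulation; lower signal means less secretion.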
D3 antag: blocks the human D3 dopamine receptor; P35462; D3R cells, DiscoveRx beta-arrestin luminescence, antagonist mode; hits give low values; max response, negative = inhibition, %; 360,000 tested, 2.5% active; AID 652054; in the data active means max response below about -50%; inconclusive means no clear call, values can overlap the other calls; further: on the % scale 0 is the no-effect control and ±100 the full control effect
Target sequence (P35462 whole entry, looked up): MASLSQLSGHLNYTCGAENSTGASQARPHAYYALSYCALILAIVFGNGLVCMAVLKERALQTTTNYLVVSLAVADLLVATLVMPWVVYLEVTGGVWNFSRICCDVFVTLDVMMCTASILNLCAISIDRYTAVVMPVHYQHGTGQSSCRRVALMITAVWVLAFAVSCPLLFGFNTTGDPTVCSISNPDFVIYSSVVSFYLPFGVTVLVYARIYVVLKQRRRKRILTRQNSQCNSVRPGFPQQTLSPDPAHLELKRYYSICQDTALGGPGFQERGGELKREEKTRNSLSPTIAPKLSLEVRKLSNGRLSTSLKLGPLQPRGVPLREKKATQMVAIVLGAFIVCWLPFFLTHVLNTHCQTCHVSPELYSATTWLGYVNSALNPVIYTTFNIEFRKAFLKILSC
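Cells plated overnight at 1500 cells/well, then exposed to library compounds with dopamine controls for 90 minutes at 37 degrees C. DiscoveRx reagent added for 30–60 minutes at room temperature; luminescence read, quantitative HTS format.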
TDP1 cell noCPT: qHTS for Inhibitors of human tyrosyl-DNA phosphodiesterase 1 (TDP1): qHTS in cells in absence of CPT. DT40 Tdp1-/- hTDP1 cells, no CPT, ATP luminescence, 48 h. Potency, µM (doses to about 46.2 µM), for the others: at the highest dose activity change, negative = growth inhibition, hits mostly inhibitors. 420,000 tested, 15% active. AID 686978, 2013; further: potency means the concentration at half of the fitted maximal effect; on the % scale 0 is the no-effect control and ±100 the full control effect; nearly all actives have a fitted effect of over 55% in size
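Growth of hTDP1-complemented DT40 Tdp1-knockout cells is measured by ATP luminescence after at least 48 hr compound exposure at 37 °C, with DMSO substituting for the 20 nM CPT used in the parallel screen.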
DRD3 agonist: D3 dopamine receptor (human) agonism; D3R DiscoveRx beta-arrestin cells, luminescence, 90 min; 410,000 tested, 0.58% active; max activation, %; in the data active means max activation above about 30%; further: 0% is about no effect
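Cells at 1500/well, incubated overnight, then treated with pinned compounds (dopamine as control) for 90 min at 37 degrees C. DiscoveRx reagent added for 30 - 60 minutes at room temperature; luminescence read.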
Starred values were filed as active, the others as inactive; ? = inconclusive; nt = not tested or not shown; [ ] = remark or other dose. Unless noted, the call rests on the fitted dose curve; in most records, active means well fitted inhibition curve with a large enough effect; inconclusive means small, poorly fitted or top-dose-only effect; inactive means flat fitted curve, though single readings scatter.

SMILES | ClpP mod | TDP1 cell CPT | IL1B secr inh | D3 antag | TDP1 cell noCPT | DRD3 agonist
CC1(C)NC(=S)NC1=S | -2% | 1% | -13 | -10 | -22% | -4
O=S(=O)(Nc1cccc(C(F)(F)F)c1)c1cnc[nH]1 | 1% | 0% | 20 | 8 | -20% | 5
CCCCc1nc2ccccc2c(=O)n1NC(=O)c1c(O)c2c(n(CC(C)C)c1=O)CCCC2 | -4% | 15µM* | 39 | -15 | 9.2µM* | -2
CCc1nc2c(sc3nc4c(cc32)COC(C)(C)C4)c(=O)n1Cc1ccco1 | -24% | 23µM* | 0 | -14 | 23µM* | 10
COc1cc(C)ccc1OCc1cc(C(=O)N2CCCCCCC2)no1 | 2% | -2% | -4 | 3 | -4% | 5
CCN(C(=O)COc1cc(OC)ccc1C(C)=O)C1CCS(=O)(=O)C1 (stereo not drawn) | 2% | -4% | -8 | -2 | -2% | 0
CC1CC(C)CN(C(=O)Cn2nnc(-c3ccc(Br)cc3)n2)C1 (stereo not drawn) | nt | 3% | 10 | -6 | -21% | -3
CCc1c(-c2cccc(Br)c2)ncn1Cc1cccc(-c2ccccc2)c1 | -2% | ? | -95* | 3 | 23µM* | 6
NS(=O)(=O)c1ccc(CCN2C(=O)/C(=C\c3ccc(Cl)cc3)SC2=S)cc1 | -2% | 6.5µM* | -85* | -15 | 6.5µM* | 1
CCOc1ccc(NC(=O)CN2CCN(CC(=O)Nc3ccccc3OCC)CC2)cc1 | -4% | 16µM* | nt | nt | 21µM* | 6
O=C(OCC#CCSc1nnc(-c2ccccc2)o1)c1cccs1 | -2% | -11% | 7 | 16 | 1% | 9
CC(C)(C)OC(=O)N1CCC(c2c(C(=O)Nc3ccc4c(c3)OCCO4)cnn2-c2ccc(Cl)cc2)CC1 | 58% | ? | nt | nt | ? | -5
Cc1ccccc1-c1nc(CN2CCC(C(=O)N3CCN(c4ccccn4)CC3)CC2)c(C)o1 | 4% | 23µM* | 0 | -4 | ? | -13
O=C(O)CCCCCCCCc1cn(Cc2ccc(C(=O)c3ccccc3)cc2)nn1 | -2% | 3.7µM* | 74 | -14 | 4.1µM* | -33
Cc1ccc(C)c(N(CC(=O)NC2CCCCC2)C(=O)CNC(=O)c2ccco2)c1 | 2% | 3% | 33 | 8 | -7% | 18
CSc1cccc(Nc2nc3c(S(=O)(=O)c4ccccc4)nnn3c3ccc(Cl)cc23)c1 | -11% | ? | nt | nt | ? | 3
CC1CCN(C(=O)c2ccc(SCc3ccccc3F)c([N+](=O)[O-])c2)CC1 | 0% | -11% | -60* | ? | ? | -11
CCc1nc2c(OCc3ccc(C(=O)OC)cc3)cccn2c1N(C)C(=O)CC(C)C | 2% | ? | 2 | -7 | ? | -20
CC(C)C[C@@H]1O[C@H](CCc2ccccc2)Cc2[nH]c(=S)[nH]c(=O)c21 | -2% | ? | 34 | -18 | ? | 2
Cc1nnc(N(C)C(=O)c2ccncc2)s1 | 0% | -1% | 12 | -7 | -2% | 2
CCc1nnc(N/N=C/c2c(Cl)cccc2Cl)n1N | -1% | -16% | 14 | ? | -5% | -6
CCOC(=O)[C@]12CCCC=C1N(Cc1ccc3c(c1)OCO3)C(=O)[C@H](CC(=O)NCC1CCCCC1)C2 | 1% | ? | 22 | 2 | ? | -1
COc1cc(OC)c(NC(=O)N2CCSc3ccccc32)cc1Cl | -3% | ? | nt | nt | ? | 3
CC(=O)NCCNc1cc(-c2ccccc2C)ncn1 | nt | 13% | nt | nt | 16% | nt
CN(Cc1cnn(-c2ccccc2)c1)C(=O)c1cccc(S(=O)(=O)N(C)c2ccccc2)c1 | 2% | 18µM* | -23 | 14 | 16µM* | 0
SMILES | ClpP mod | TDP1 cell CPT | IL1B secr inh | D3 antag | TDP1 cell noCPT | DRD3 agonist
Cc1ccc(-n2nnnc2SCc2ccc(C(=O)O)cc2)cc1C | 2% | -7% | 46 | 9 | 1% | 1
Cc1c(C(=O)OC2CCCC2)[nH]c2c1C(=O)CC(c1ccc(Cl)cc1)C2 (stereo not drawn) | 0% | -5% | nt | nt | -23% | -16
CC(=O)N1CCc2cc(S(=O)(=O)NC(C(=O)Nc3ccc(C)cc3C)C(C)C)ccc21 (stereo not drawn) | -1% | -4% | nt | nt | ? | 1
CCOc1ccc(N/C(SC)=C(/C#N)C(N)=O)cc1 | 0% | -11% | 0 | -53* | -13% | 1
CCN1CCSc2ccc(C(=O)NCc3ccccc3F)cc21 | 4% | -13% | -13 | ? | -19% | -18
O=C(Nc1ccccc1C(=O)NCCCN1CCOCC1)c1ccc(Cl)cc1 | 1% | -25% | 0 | -54* | ? | -18
CCOCC(=O)Nc1nc2ccccc2s1 | 0% | -10% | 54 | 1 | -21% | 5
CCC(C(=O)N1CCN(c2cc(Cl)ccc2C)CC1)n1nc(C)n2c(cc3occc32)c1=O (stereo not drawn) | -6% | ? | nt | nt | 15µM* | -6
O=C(NCc1cccs1)c1cc(-c2ccccc2)nn1CC1CC(c2cccc([N+](=O)[O-])c2)=NO1 (stereo not drawn) | 2% | 16µM* | -11 | 0 | 15µM* | -29
Cc1nc2ccc(NC(=O)Cc3ccsc3)cc2s1 | -5% | 16µM* | 10 | 3 | 13µM* | -11
CC(C)(C)c1nnc(N/N=C/c2cc(Br)ccc2O)n(N)c1=O | -2% | 2.6µM* | 12 | 90 | 2.3µM* | 57*
CN(C(=O)c1cccc(NC(=O)Cc2ccc(NC(=O)C3CCCN(C(=O)CCc4ccccc4)C3)cc2)c1)C1CCCCC1 (stereo not drawn) | -1% | ? | 1 | 75 | 16µM* | 27
O=C(Nc1ccc(S(=O)(=O)N2CCOCC2)cc1)c1ccc(Cl)s1 | -1% | 23µM* | -21 | 13 | ? | 3
COc1ccc(/C=C2\N=C(c3c(-c4ccccc4)noc3C)OC2=O)cc1OC | 0% | 4% | -10 | 8 | -17% | 0
Cc1ccccc1CNC(=O)CN(c1cccc(C)c1C)S(C)(=O)=O | -11% | -27% | nt | nt | ? | -27
Cc1ccc(-n2cc(CCCCCCCCC(=O)O)nn2)cc1 | 0% | -2% | 6 | 2 | 9% | 30*
O=C(NC1CCCCCC1)c1nc2ncccn2n1 | 28µM* | 3% | 22 | 25 | -4% | 4
CN1/C(=C\C(=O)COC(=O)CNC(=O)c2ccccc2F)C(C)(C)c2ccccc21 | nt | 13% | 16 | 4 | -15% | 1
CN(C)S(=O)(=O)c1cccc(C(=O)N2CCc3ccccc32)c1 | -2% | ? | 0 | 4 | ? | 2
C/C(=N\NC(N)=O)c1ccccc1 | nt | -1% | 0 | -12 | -7% | -7
CCOc1ccc(NC(=O)c2ccc(S(=O)(=O)N3CCOCC3)cc2)cc1 | nt | 2% | -4 | -7 | -10% | -7

Screens (PubChem BioAssay)
